Screening results deposited in PubChem BioAssay by Johns Hopkins Ion Channel Center.
KCNQ2 inh: KCNQ2 (rat) channel inhibition; O88943; CHO-K1 KCNQ2, FluxOR thallium flux, 20 min; hits give low values; B-score at 10 µM; actives 1.1% (n = 310,000); AID 2156;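 active = fluorescence ratio B-score at most minus 3 library SDs, with starting brightness B-score within 2 library SDs, cut at about -5.5 in these data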
KCNQ2 enhance: enhances the rat KCNQ2 potassium channel | AID 2239 | actives 0.54% (n = 310,000) | CHO-K1 KCNQ2, FluxOR thallium flux fluorescence; hits give high values | B-score at 10 µM | O88943;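 active = fluorescence ratio B-score at least 3 SD of library B-scores, with initial fluorescence B-score within 3 of them, cut at about 5.3 in these data; same plate scores as AID 2156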;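 note: B-score of peak minus minimum over baseline fluorescence ratio after K+ and Tl+ stimulus; positive B-score means potentiation of KCNQ2 with more thallium influx and brighter signal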
KCNQ2 inh conf: confirmation of rat KCNQ2 potassium channel inhibitors; shares compounds with KCNQ2 inh; KCNQ2-expressing cells, thallium flux, inhibition; hits give low values; activity change, negative = inhibition, % at 10 µM; actives 57% (n = 1,000)
KCNQ1 spec: selectivity of KCNQ2 inhibitors against human KCNQ1; actives 15% (n = 1,000); AID 493026; KCNQ1-expressing cells, FluxOR thallium flux fluorescence; hits give low values; activity change, negative = inhibition, % at 10 µM; shares compounds with KCNQ2 inh;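 active = activity change at least 3 SD of negative controls below their mean in both duplicate wells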;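 note: CHO cells stably transfected with KCNQ1 and depolarized by potassium stimulus; peak minus minimum fluorescence over baseline after thallium addition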
Target sequence (P51787 whole entry, looked up): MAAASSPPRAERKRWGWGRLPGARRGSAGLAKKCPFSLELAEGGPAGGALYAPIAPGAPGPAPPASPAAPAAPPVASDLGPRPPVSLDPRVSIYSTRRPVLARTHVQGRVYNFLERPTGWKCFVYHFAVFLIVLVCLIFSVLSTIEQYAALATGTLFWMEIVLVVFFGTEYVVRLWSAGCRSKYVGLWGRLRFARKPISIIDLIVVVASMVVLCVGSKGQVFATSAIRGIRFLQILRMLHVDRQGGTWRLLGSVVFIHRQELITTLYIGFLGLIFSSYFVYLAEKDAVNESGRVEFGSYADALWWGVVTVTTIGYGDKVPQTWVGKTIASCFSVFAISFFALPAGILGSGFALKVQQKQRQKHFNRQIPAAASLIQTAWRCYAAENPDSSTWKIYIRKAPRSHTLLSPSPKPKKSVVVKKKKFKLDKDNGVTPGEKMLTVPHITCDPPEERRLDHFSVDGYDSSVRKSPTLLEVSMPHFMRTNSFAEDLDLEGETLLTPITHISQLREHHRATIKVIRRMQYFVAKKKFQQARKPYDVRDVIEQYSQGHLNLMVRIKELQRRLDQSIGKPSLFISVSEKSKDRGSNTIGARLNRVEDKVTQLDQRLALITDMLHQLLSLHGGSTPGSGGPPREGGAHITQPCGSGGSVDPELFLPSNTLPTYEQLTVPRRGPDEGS
CHO Tl ctr: activity in parental CHO cells lacking KCNQ2 | thallium flux counter-screen; hits give low values | AID 493029 | actives 14% (n = 1,000) | shares compounds with KCNQ2 inh | activity change, % at 10 µM
KCNQ2 patch conf: blocks rat KCNQ2 current in automated patch clamp; shares compounds with KCNQ2 inh; KCNQ2-expressing cells; calls only at 10 µM; actives 49% (n = 550)
Each line names hits and unclear results; the compound was inactive in the other large screens (follow-up assays come after a bar, where shown). In the library only some 1.6% were active in any assay of this set; here they are far more common. Unless noted, the rule behind the calls is not given here.

O=c1c2ccccc2nc(COc2ccccc2)n1/N=C/c1ccco1	KCNQ2 inh -10.2 | KCNQ2 inh conf inactive | KCNQ1 spec inactive | CHO Tl ctr inactive
O=C(NC1(C(F)(F)F)NC(=O)N(c2ccc(F)cc2)C1=O)c1cccs1 (configuration not stated)	none
O=C(CNC(=O)c1ccc(Cl)cc1)OCC(=O)N1CCCC1	none (no result: KCNQ2 enhance)
O=c1[nH][nH]c(=O)n1-c1ccccc1	none
CCOc1ccc(S(=O)(=O)N2CCCC(C(=O)NCc3ccncc3)C2)cc1 (configuration not stated)	none (no result: KCNQ2 enhance)
COc1ccccc1CNC(=O)c1n[nH]c2ccccc12	none
CN1CCN(c2cc(N3CCc4ccccc4C3)c(F)cc2[N+](=O)[O-])CC1	KCNQ2 inh -6.85 | KCNQ2 inh conf inactive | KCNQ1 spec inactive | CHO Tl ctr inactive
COc1ccc(-c2nc3ccccc3[nH]2)cc1	none (no result: KCNQ2 enhance)
O=C(Nc1cccc(OCC(=O)N2CCOCC2)c1)c1cccc([N+](=O)[O-])c1	none
COc1cccc(C(=O)Nc2cccc(C(=O)NCC(C)C)c2)c1	KCNQ2 inh -6.69 | KCNQ2 inh conf inactive | KCNQ1 spec inactive | CHO Tl ctr inactive
Cn1c(N)c(Sc2ccc(F)cc2)c(=O)n(C)c1=O	none (no result: KCNQ2 enhance)
CCN(CC)c1ccc(/C=C/C(=O)c2cccnc2)cc1	none (no result: KCNQ2 enhance)
CC(C)[C@H](NC(=O)N1c2ccccc2NC(=O)[C@@H]1C(C)C)C(=O)N[C@H](Cc1ccccc1)C(=O)O	none
CCOc1ncccc1C(=O)Nc1nc(SC)ns1	none (no result: KCNQ2 enhance)
O=C(/C=C/c1ccco1)NC(=S)Nc1ccccc1N1CCOCC1	KCNQ2 inh -7.2 | KCNQ2 inh conf inactive | KCNQ1 spec inactive | CHO Tl ctr inactive
Cc1cccc(C(=O)NNC(=O)c2ccc(Cl)cc2)c1O	none
S=c1[nH]nc(-c2cc(-c3ccccc3)n[nH]2)n1/N=C/C(Br)=C/c1ccccc1	none (no result: KCNQ2 enhance)
CCOC(=O)N1C/C(=C\c2ccccc2)C(=O)/C(=C/c2ccccc2)C1	KCNQ2 inh -6.9 | KCNQ2 inh conf -33% | KCNQ1 spec inactive | CHO Tl ctr inactive | KCNQ2 patch conf inactive
COc1ccc(CN2C(=NC(=O)C3CCCCC3)SC3CS(=O)(=O)CC32)cc1 (configuration not stated)	none
CCc1ccc(-n2cccc2/C=C2/C(=N)N3C(=NC2=O)SN=C3S(C)(=O)=O)cc1	KCNQ2 inh -10.4 | KCNQ2 inh conf -39.0% | KCNQ1 spec -41.0% | CHO Tl ctr -35.0% | KCNQ2 patch conf inactive
CCOC(=O)CSC1=C(C#N)C(c2ccc3c(c2)OCO3)CC(=O)N1 (configuration not stated)	none
c1ccc(COc2ccccc2CNC2CCCC2)cc1	none
Cc1ccc(S(=O)(=O)N2CCC(C(=O)Nc3ccccc3N3CCCC3)CC2)cc1C	none
CCCc1nc(SCC(=O)N2CCC(Cc3ccccc3)CC2)c2c(=O)n(C)c(=O)n(C)c2n1	KCNQ2 enhance 22.9
CC(=O)Nc1ccc(C(C#N)c2ccccc2)cc1 (configuration not stated)	none
CCSc1nnc(-c2cccc(S(=O)(=O)N(CC)CC)c2)n1Cc1ccccc1	KCNQ2 inh -10 | KCNQ2 inh conf inactive | KCNQ1 spec inactive | CHO Tl ctr inactive
O=C(N[C@@H](Cc1ccccc1)C(=O)NCc1ccc(F)cc1)C1CCNCC1	none (no result: KCNQ2 enhance)
Cc1ccnc(NCc2cccc3ccccc23)c1	KCNQ2 inh -6.9 | KCNQ2 inh conf -40% | KCNQ1 spec -29% | CHO Tl ctr -28%
O=C1CC(=O)N(CCc2ccccc2)C(=O)N1CCc1ccccc1	none
CCN1CCN(CCNC(=O)c2ccc(/C=C3/Sc4ccccc4N(Cc4ccccc4C)C3=O)cc2)CC1	KCNQ2 inh -13 | KCNQ2 inh conf inactive | KCNQ1 spec inactive | CHO Tl ctr inactive
O=C(NCc1ccco1)c1ccc(Cn2c(=O)c3ccccc3n(Cc3cccc(F)c3)c2=O)cc1	none (no result: KCNQ2 enhance)
CCOC(=O)N1CCN(S(=O)(=O)/C=C/c2ccccc2)CC1	none
CCc1ccc(-c2nc(NC(=S)NC(=O)c3cccs3)sc2C)cc1	none
CCOC(=O)c1nc2sc3c(c2c(=O)n1C(C)C(=O)OCC)CCCC3 (configuration not stated)	none (no result: KCNQ2 enhance)
O=C(NCC1CCCO1)c1cc(-c2ccc(F)cc2)no1 (configuration not stated)	none (no result: KCNQ2 enhance)
CCC(CC)C(=O)N(CCc1ccc(OC)cc1)Cc1nc2ccccc2c(=O)[nH]1	KCNQ2 inh -9.5 | KCNQ2 inh conf -30% | KCNQ1 spec inactive | CHO Tl ctr inactive | KCNQ2 patch conf active
CCN(CC(=O)Nc1ccccc1OC)C(=O)c1cc(-c2ccccc2)nn1-c1ccccc1	none (no result: KCNQ2 enhance)
O=C(CSc1ccc(-c2ccccn2)nn1)Nc1cccc(F)c1	none
COc1ccccc1C(=O)Nc1ccc2c(c1)nc1n2CCN(C2CCCCC2)C1	none
CCC(C(=O)Nc1ccccc1N1CCCC1)c1ccccc1 (configuration not stated)	KCNQ2 inh -7.23 | KCNQ2 inh conf -35.5% | KCNQ1 spec inactive | CHO Tl ctr inactive | KCNQ2 patch conf active
COc1cccc(/C=N/N2CCN(c3ccccc3OC)CC2)c1	KCNQ2 inh -5.5
COc1cccc(/C=C(/C(=O)OCC(=O)NC2CCCCCCC2)c2ccccc2)c1	KCNQ2 inh -8.5 | KCNQ2 inh conf -16% | KCNQ1 spec inactive | CHO Tl ctr inactive | KCNQ2 patch conf inactive
CC1=NN(C(=O)c2ccccc2Br)C(O)(c2ccc(Cl)cc2)C1 (configuration not stated)	none
O=C(CNc1ccccc1)Nc1cccc2ccccc12	none
O=c1c(Br)c(N2CCCCC2)cnn1-c1ccccc1	none
CCOc1ccc(N=C2NC(=O)S/C2=C\c2ccc(N(C)C)cc2)cc1	none
Clc1cccc(Cl)c1/C=C/c1nc2ccccc2[nH]1	KCNQ2 inh -8.7 | KCNQ2 inh conf -36% | KCNQ1 spec -42% | CHO Tl ctr -30% | KCNQ2 patch conf inactive
CCCCCCCNC(=O)C1CC(=O)N(C)C(=Nc2ccc(OC)cc2)S1 (configuration not stated)	none
CN(C)C(CNC(=O)c1ccc(-c2ccccc2)cc1)c1ccccc1 (configuration not stated)	KCNQ2 inh -6.63 | KCNQ2 inh conf inactive | KCNQ1 spec inactive | CHO Tl ctr inactive
Cc1ccc2c(c1)C(c1ccccc1)N(C(=O)c1ccc3c(c1)OCO3)CC(=O)N2 (configuration not stated)	none (no result: KCNQ2 enhance)
CC(Oc1cccc(Cl)c1)C(=O)Nc1ccccc1N1CCCCC1 (configuration not stated)	KCNQ2 inh -7.09 | KCNQ2 inh conf inactive | KCNQ1 spec inactive | CHO Tl ctr inactive
Cc1cc2ccccn2c1C(=O)c1ccncc1	none
COc1ccccc1-c1ccc(SCc2ccc([N+](=O)[O-])cc2)nn1	none (no result: KCNQ2 enhance)
